Source: PubChem BioAssay (EPA / NIEHS)
A structure can be active in one record and inactive in another. The source made the active and inactive calls. Rule for the calls: active = hit-call score of the fitted dose curve at least 0.9, where 1 is the maximum; inactive = score below 0.9.

Experiments:
[1] = ATG_E_Box_CIS: Attagene CIS-FACTORIAL HepG2 Assay for human Enhancer Box (E-box) (AID 2282936); settings: HepG2 E-box cis-reporter transcription, actives raise or lower the signal
Procedure, shortened: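 HepG2 cells transiently transfected with multiplexed cis-element reporter units, dosed 24 h; reporter mRNA quantified by RT-PCR, 6-FAM labelling, HpaI digestion and capillary electrophoresis. E-box (USF1) signal fitted bidirectionally vs DMSO.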

[2] = ATG_M_61_CIS: Attagene CIS-FACTORIAL HepG2 Assay for M61 Transcription Factor (Internal Marker) (AID 2282937); settings: HepG2 Attagene CIS-FACTORIAL M61 internal marker reporter; actives raise or lower the signal
Procedure, shortened: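 Endogenous transcription factor activity in HepG2 is read through transiently transfected cis-element reporter units. After 24 h dosing, RNA undergoes reverse transcription, PCR and primer extension with 6-FAM before capillary electrophoresis; DMSO-referenced bidirectional fit.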

[3] = ATG_EGR_CIS: Attagene CIS-FACTORIAL HepG2 Assay for human Early Growth Response 1 (EGR1) (AID 2282938); settings: HepG2 Attagene CIS-FACTORIAL EGR reporter mRNA; actives raise or lower the signal
Procedure, shortened: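 Activity is taken as induction or loss of reporter mRNA versus DMSO, fitted bidirectionally. Transcripts from cis-regulated reporter units in transiently transfected HepG2 were measured after 24 h by RT-PCR with capillary electrophoresis.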

[4] = ATG_M_19_CIS: Attagene CIS-FACTORIAL HepG2 Assay for M19 Transcription Factor (Internal Marker) (AID 2282939); settings: HepG2 Attagene CIS-FACTORIAL M19 internal marker reporter; actives raise or lower the signal
Procedure, shortened: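 HepG2, MRTU transient transfection, 24 h dosing. Total RNA → RT-PCR → 6-FAM primer extension → HpaI digest → CE fluorescence. Bidirectional curve fit, DMSO negative control.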

[5] = target: Hepatocyte nuclear factor 3-beta (Homo sapiens) (UniProt Q9Y261); test: ATG_FoxA2_CIS: Attagene CIS-FACTORIAL HepG2 Assay for human Forkhead box A2 (FOXA2) (AID 2282942); settings: HepG2 cis-reporter transcription factor activity, 24 h; actives raise or lower the signal
Procedure, shortened: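 Reporter transcript induction is measured by fluorescence after capillary electrophoresis of RT-PCR products from HepG2 cells exposed 24 h. Cis-regulated reporter units report endogenous factor activity; curves fitted both directions against DMSO.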

[6] = ATG_GATA_CIS: Attagene CIS-FACTORIAL HepG2 Assay for human GATA Binding Protein (AID 2282944); settings: HepG2 GATA cis-element reporter, Attagene multiplex mRNA; actives raise or lower the signal
Procedure, shortened: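 Cells: HepG2, transiently transfected with cis-regulated reporter transcription units. Exposure: 24 h. Detection: RT-PCR plus capillary electrophoresis of FAM-labeled fragments. Analysis: bidirectional, DMSO as baseline.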

[7] = ATG_GLI_CIS: Attagene CIS-FACTORIAL HepG2 Assay for human Zinc Finger Protein GLI1 (AID 2282945); settings: HepG2, Attagene cis-factorial reporter mRNA, GLI element; actives raise or lower the signal
Procedure, shortened: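 Transiently transfected HepG2 cells report endogenous transcription factor activity via cis-element-driven reporter units. After 24 h compound exposure, reporter mRNA was measured by RT-PCR with capillary electrophoresis; bidirectional fitting against DMSO baseline.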

[8] = target: Bile acid receptor (Homo sapiens) (UniProt Q96RI1); test: ATG_IR1_CIS: Attagene CIS-FACTORIAL HepG2 Assay for human Nuclear Receptor Subfamily 1 Group H Member 4 (NR1H4), IR1 submotif (AID 2282946); settings: IR1 reporter transcription, actives raise or lower the signal
Procedure, shortened: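 HepG2 cells transiently transfected with multiple cis-promoter-driven reporter units to measure endogenous transcription factor activity; 24 h exposure. Reporter mRNA read by RT-PCR, FAM labelling, HpaI digestion and capillary electrophoresis. Bidirectional fit versus DMSO.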

[9] = ATG_GRE_CIS: Attagene CIS-FACTORIAL HepG2 Assay for human Glucocorticoid Response Elements (GRE) (AID 2282947); settings: HepG2 GRE cis-reporter, Attagene multiplex mRNA; actives raise or lower the signal
Procedure, shortened: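 Transiently transfected HepG2 cells carrying GRE cis-reporter units (endogenous TF activity) dosed 24 h; reporter mRNA quantified by RT-PCR, 6-FAM labelling, HpaI digestion and capillary electrophoresis. Bidirectional fit versus DMSO baseline.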

[10] = ATG_ISRE_CIS: Attagene CIS-FACTORIAL HepG2 Assay for human Interferon Regulatory Factor 1 (IRF1) binding to an Interferon-Stimulated Response Element (ISRE) (AID 2282948); settings: HepG2 ISRE cis-reporter (Attagene), mRNA transcription readout; actives raise or lower the signal
Procedure, shortened: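 Quantitation relies on labelled RT-PCR fragments separated by capillary electrophoresis. Human HepG2 cells bearing cis-promoter reporter constructs were treated 24 h; DMSO served as baseline for bidirectional fitting.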

[11] = ATG_M_06_CIS: Attagene CIS-FACTORIAL HepG2 Assay for M06 Transcription Factor (Internal Marker) (AID 2282950); settings: HepG2 Attagene CIS-FACTORIAL M06 internal marker reporter; actives raise or lower the signal
Procedure, shortened: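 Measured 24 h post-dosing in transiently transfected HepG2 cells, this internal-marker endpoint reports reporter mRNA via RT-PCR with fluorescent primer extension and capillary electrophoresis. DMSO served as negative control and baseline for bidirectional fitting.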

[12] = target: Hypoxia-inducible factor 1-alpha (Homo sapiens) (UniProt Q16665); test: ATG_HIF1a_CIS: Attagene CIS-FACTORIAL HepG2 Assay for human Hypoxia Inducible Factor 1 (HIF1A) (AID 2282951); settings: HepG2 Attagene cis-factorial HIF1a reporter transcription; actives raise or lower the signal
Procedure, shortened: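 Fluorescence intensity of capillary-separated, 6-FAM-labelled reporter amplicons gives mRNA induction in HepG2 cells carrying transfected cis-promoter reporter units; cells exposed 24 h, responses fitted up or down from DMSO.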

[13] = target: Hepatocyte nuclear factor 6 (Homo sapiens) (UniProt Q9UBC0); test: ATG_HNF6_CIS: Attagene CIS-FACTORIAL HepG2 Assay for human Hepatocyte Nuclear Factor 6 (HNF6) (AID 2282952); settings: HepG2 Attagene cis-factorial HNF6 reporter transcription; actives raise or lower the signal
Procedure, shortened: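 Transiently transfected HepG2 cells expressing cis-regulated reporter transcription units were exposed to chemical for 24 h in a 24-well format. Reporter transcript abundance was determined by fluorescence capillary electrophoresis.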

[14] = target: Heat shock factor protein 1 (Homo sapiens) (UniProt Q00613); test: ATG_HSE_CIS: Attagene CIS-FACTORIAL HepG2 Assay for human Heat Shock Transcription Factor 1 (HSE) (AID 2282953); settings: HepG2 HSE cis-reporter, Attagene RNA transcription; actives raise or lower the signal
Procedure, shortened: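 Reporter mRNA induction in HepG2 is measured 24 h after dosing, using transiently transfected multiplexed cis-regulated reporter units. Signal comes from capillary electrophoresis of labelled RT-PCR products, with DMSO as negative control.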

[15] = ATG_MRE_CIS: Attagene CIS-FACTORIAL HepG2 Assay for human Metal Responsive Element (MRE) (AID 2282954); settings: HepG2 MRE cis-reporter transcription, Attagene multiplex; actives raise or lower the signal
Procedure, shortened: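 HepG2 cells transiently transfected with cis-element-driven reporter units; mRNA measured 24 h after dosing. Reporter transcripts quantified by RT-PCR, FAM labelling, HpaI digestion and capillary electrophoresis; bidirectional fit versus DMSO.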

[16] = ATG_PBREM_CIS: Attagene CIS-FACTORIAL HepG2 Assay for human Phenobarbital-responsive Enhancer Module (PBREM) (AID 2282955); settings: HepG2 PBREM cis-reporter, Attagene multiplexed transcription; actives raise or lower the signal
Procedure, shortened: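 Cells were transfected with cis-element reporter units and treated for 24 h, after which RNA was extracted and reporter transcripts measured by RT-PCR and capillary electrophoresis.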

[17] = ATG_FoxO_CIS: Attagene CIS-FACTORIAL HepG2 Assay for human Forkhead box O (FoxO) (AID 2282943); settings: HepG2 Attagene cis-reporter, FoxO element, mRNA; actives raise or lower the signal
Procedure, shortened: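 HepG2 cells transiently transfected with cis-element-driven reporter units report endogenous FoxO activity. After 24 h chemical exposure, reporter mRNA quantified by RT-PCR, fluorescent labeling, HpaI digestion and capillary electrophoresis; bidirectional fit versus DMSO.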

[18] = ATG_ERE_CIS: Attagene CIS-FACTORIAL HepG2 Assay for Estrogen Response Element (ERE) (AID 2282940); settings: HepG2 ERE cis-reporter, Attagene RNA transcript; actives raise or lower the signal
Procedure, shortened: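 After a 24 h chemical treatment, RNA from reporter-transfected HepG2 cells is reverse-transcribed, PCR-amplified and fluorescently labelled. Fragments separated by capillary electrophoresis give reporter signal; DMSO serves as negative control.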

[19] = ATG_Ets_CIS: Attagene CIS-FACTORIAL HepG2 Assay for human Erythroblast Transformation Specific (ETS) (AID 2282941); settings: HepG2 ETS cis-reporter transcription, actives raise or lower the signal
Procedure, shortened: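 After transient cis-reporter transfection, HepG2 cells receive test chemical for 24 h. Reporter mRNA levels, measured by RT-PCR and capillary electrophoresis fluorescence, are analysed bidirectionally relative to the DMSO baseline.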

[20] = ATG_M_32_CIS: Attagene CIS-FACTORIAL HepG2 Assay for M32 Transcription Factor (Internal Marker) (AID 2282949); settings: HepG2 Attagene cis-factorial M32 reporter, mRNA; actives raise or lower the signal;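 note: background control marker of the multiplexed CIS panel rather than a real target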
Procedure, shortened: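 HepG2 cells transiently transfected with multiplexed cis-regulated reporter units, dosed 24 h. Reporter mRNA quantified by RT-PCR, 6-FAM labelling, HpaI digestion and capillary electrophoresis; bidirectional fit vs DMSO.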

Measured: AC50

Hypoxia-inducible factor 1-alpha (Homo sapiens), sequence (Q16665 whole entry, looked up): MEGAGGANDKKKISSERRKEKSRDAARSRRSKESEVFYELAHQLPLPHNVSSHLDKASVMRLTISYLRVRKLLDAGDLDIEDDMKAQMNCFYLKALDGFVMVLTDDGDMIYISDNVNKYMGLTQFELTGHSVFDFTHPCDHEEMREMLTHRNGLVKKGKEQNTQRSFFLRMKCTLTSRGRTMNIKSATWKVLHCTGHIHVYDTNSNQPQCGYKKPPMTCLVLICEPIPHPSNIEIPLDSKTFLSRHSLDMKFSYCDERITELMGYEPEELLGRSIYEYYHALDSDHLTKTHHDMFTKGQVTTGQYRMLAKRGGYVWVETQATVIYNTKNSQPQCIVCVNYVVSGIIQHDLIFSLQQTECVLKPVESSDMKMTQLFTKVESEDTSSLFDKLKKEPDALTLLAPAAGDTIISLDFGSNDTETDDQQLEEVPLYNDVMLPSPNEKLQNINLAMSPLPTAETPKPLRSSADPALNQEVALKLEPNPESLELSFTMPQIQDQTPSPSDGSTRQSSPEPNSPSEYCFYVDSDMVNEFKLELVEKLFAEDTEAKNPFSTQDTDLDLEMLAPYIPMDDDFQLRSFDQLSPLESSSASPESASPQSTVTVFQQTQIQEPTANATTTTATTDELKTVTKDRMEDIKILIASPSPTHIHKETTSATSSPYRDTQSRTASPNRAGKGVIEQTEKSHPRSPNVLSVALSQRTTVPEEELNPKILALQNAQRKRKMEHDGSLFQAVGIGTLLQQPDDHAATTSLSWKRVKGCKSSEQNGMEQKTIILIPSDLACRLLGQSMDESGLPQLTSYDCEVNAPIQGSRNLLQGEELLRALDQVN
Bile acid receptor (Homo sapiens), sequence (Q96RI1 whole entry, looked up): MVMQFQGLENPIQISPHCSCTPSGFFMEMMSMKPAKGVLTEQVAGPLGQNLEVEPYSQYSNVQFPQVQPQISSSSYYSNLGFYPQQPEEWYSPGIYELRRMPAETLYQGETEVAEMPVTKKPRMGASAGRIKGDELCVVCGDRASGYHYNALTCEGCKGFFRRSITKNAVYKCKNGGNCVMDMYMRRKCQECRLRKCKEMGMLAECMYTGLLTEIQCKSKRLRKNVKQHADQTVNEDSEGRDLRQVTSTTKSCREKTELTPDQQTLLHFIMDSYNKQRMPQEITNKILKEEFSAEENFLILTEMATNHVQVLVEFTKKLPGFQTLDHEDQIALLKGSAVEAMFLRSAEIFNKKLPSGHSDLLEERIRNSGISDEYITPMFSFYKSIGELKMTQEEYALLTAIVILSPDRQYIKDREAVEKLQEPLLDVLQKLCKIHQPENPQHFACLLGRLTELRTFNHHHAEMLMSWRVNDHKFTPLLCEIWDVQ
Heat shock factor protein 1 (Homo sapiens), sequence (Q00613 whole entry, looked up): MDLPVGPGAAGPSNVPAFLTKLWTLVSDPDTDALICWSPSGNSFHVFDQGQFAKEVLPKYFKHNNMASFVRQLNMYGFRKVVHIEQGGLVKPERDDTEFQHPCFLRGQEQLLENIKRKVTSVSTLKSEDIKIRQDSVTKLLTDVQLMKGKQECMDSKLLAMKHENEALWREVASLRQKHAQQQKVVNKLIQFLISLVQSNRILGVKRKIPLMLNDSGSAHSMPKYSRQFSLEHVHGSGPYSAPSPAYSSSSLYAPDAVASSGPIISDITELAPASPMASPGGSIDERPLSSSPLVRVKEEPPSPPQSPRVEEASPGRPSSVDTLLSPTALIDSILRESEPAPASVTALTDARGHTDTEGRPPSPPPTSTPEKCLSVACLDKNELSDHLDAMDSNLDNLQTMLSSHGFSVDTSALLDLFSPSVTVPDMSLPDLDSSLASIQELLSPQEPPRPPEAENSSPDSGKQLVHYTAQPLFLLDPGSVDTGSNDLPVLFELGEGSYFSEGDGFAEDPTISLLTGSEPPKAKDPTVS
Hepatocyte nuclear factor 3-beta (Homo sapiens), sequence (Q9Y261 whole entry, looked up): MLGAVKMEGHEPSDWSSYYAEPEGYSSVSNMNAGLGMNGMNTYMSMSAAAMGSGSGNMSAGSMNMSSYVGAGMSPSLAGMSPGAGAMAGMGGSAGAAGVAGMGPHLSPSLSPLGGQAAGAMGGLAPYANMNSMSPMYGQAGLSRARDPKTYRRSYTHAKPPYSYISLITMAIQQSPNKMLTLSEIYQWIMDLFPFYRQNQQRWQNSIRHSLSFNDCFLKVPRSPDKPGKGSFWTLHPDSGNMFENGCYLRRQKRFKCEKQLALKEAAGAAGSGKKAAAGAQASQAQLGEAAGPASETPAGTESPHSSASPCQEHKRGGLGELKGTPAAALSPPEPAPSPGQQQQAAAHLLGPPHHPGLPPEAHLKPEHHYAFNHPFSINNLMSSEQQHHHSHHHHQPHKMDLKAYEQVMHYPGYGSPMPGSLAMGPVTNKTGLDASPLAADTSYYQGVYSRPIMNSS
Hepatocyte nuclear factor 6 (Homo sapiens), sequence (Q9UBC0 whole entry, looked up): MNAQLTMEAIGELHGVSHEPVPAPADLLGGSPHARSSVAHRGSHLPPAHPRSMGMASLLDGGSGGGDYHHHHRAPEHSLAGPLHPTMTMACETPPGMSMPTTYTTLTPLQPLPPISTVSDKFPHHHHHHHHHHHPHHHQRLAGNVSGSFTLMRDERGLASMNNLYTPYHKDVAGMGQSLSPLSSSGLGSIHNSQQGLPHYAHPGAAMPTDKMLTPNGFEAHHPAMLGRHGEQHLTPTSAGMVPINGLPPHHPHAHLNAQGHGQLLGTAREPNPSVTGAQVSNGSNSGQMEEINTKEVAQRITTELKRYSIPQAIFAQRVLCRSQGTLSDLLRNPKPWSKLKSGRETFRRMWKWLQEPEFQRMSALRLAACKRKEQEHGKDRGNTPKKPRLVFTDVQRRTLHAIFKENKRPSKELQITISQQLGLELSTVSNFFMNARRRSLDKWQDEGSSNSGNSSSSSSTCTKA

COc1ccc(C(=CC(=O)N2CCOCC2)c2ccc(Cl)cc2)cc1OC
active: [3] 28.4 µM | [12] 25.5 µM | [15] 30.7 µM | [16] 24.9 µM
not listed: [17] | [18] | [19] | [20]
inactive: all other assays above

CCc1cccc(C)c1N(C(=O)CCl)C(C)COC (stereo not given)
active: [16] 7.5 µM
not listed: [8] | [9] | [14] | [18] | [19] | [20]
inactive: all other assays above

O=[N+]([O-])c1cc(C(F)(F)F)c(Cl)c([N+](=O)[O-])c1Nc1ncc(C(F)(F)F)cc1Cl
inactive: [1] | [3] | [4] | [18] | [19] | [5] | [6] | [7] | [8] | [9] | [10] | [11] | [12] | [13] | [14] | [15] | [16]
active: [1] 15.2 µM | [5] 20 µM | [8] 12.9 µM | [9] 20.3 µM | [10] 16.6 µM | [13] 17.1 µM

CCc1cccc(CC)c1N(COC)C(=O)CCl
not listed: [2] | [17] | [20]
inactive: all other assays above

CCOP(=O)(SC(C)CC)N1CCSC1=O (stereo not given)
not listed: [8] | [9] | [17] | [18] | [19] | [20]
inactive: all other assays above

CNC(=O)ON=C(SC)C(=O)N(C)C
active: [18] 15.7 µM
not listed: [8] | [9] | [14] | [17] | [19]
inactive: all other assays above

COP(=O)(OC)SCn1c(=O)oc2cc(Cl)cnc21
not listed: [2] | [8] | [14] | [19] | [20]
inactive: all other assays above

CC1(C(=O)Nc2ccc(O)c(Cl)c2Cl)CCCCC1
active: [3] 32.2 µM | [15] 50 µM | [16] 5.86 µM
not listed: [2] | [9] | [14] | [18] | [20]
inactive: all other assays above

C[Si](Cn1cncn1)(c1ccc(F)cc1)c1ccc(F)cc1
active: [1] 83.2 µM | [3] 50 µM | [8] 69 µM | [12] 50 µM | [15] 63.2 µM
not listed: [2] | [9] | [14] | [16] | [18] | [20]
inactive: all other assays above

CSC1=N[C@@](C)(c2ccccc2)C(=O)N1Nc1ccccc1
active: [3] 19.9 µM | [15] 50 µM | [16] 21.7 µM
not listed: [2] | [14] | [17] | [18] | [20]
inactive: all other assays above

CCC(=NOC/C=C/Cl)C1=C(O)CC(C2CCOCC2)CC1=O (stereo not given)
not listed: [2] | [8] | [14] | [18]
inactive: all other assays above

CNC(=O)ON=C(C)SC
not listed: [2] | [8] | [14] | [16] | [17] | [18] | [20]
inactive: all other assays above

CN(C)C(=O)Nc1cccc(C(F)(F)F)c1
not listed: [2] | [8] | [9] | [17] | [18]
inactive: all other assays above

N#CSCSC#N
not listed: [2] | [17] | [18] | [19]
inactive: all other assays above

O=C(O)c1cc(Oc2ccc(C(F)(F)F)cc2Cl)ccc1[N+](=O)[O-]
not listed: [2] | [8] | [14] | [16] | [18]
inactive: all other assays above

CCOP(=S)(OCC)Oc1ccc2c(C)c(Cl)c(=O)oc2c1
not listed: [2] | [8] | [14] | [18]
inactive: all other assays above

CC(=NC#N)N(C)Cc1ccc(Cl)nc1
not listed: [2] | [8] | [9] | [16] | [17] | [18] | [19] | [20]
inactive: all other assays above

CC(C1CC1)C(O)(Cn1cncn1)c1ccc(Cl)cc1 (stereo not given)
not listed: [2] | [8] | [9] | [14] | [16] | [17] | [18] | [19]
inactive: all other assays above

CCOP(=S)(OCC)Oc1cc(C)nc(C(C)C)n1
active: [16] 9.92 µM
not listed: [2] | [8] | [14] | [18]
inactive: all other assays above

CCOP(=S)(OCC)Oc1ccc([N+](=O)[O-])cc1
active: [15] 50 µM
not listed: [2] | [8] | [18] | [19]
inactive: all other assays above
